Compounds without any hit were thinned out: in the full panel of roughly 79,000, 15% have a hit. A number with no mark means an inactive call. Active and inactive are the calls of the source. No stated cut-off is given here; in the data, active means growth inhibition above about 70%; inactive means the rest.
Test: NCI Yeast Anticancer Drug Screen. Data for the mec2-1 strain (AID 157)
Conditions: S. cerevisiae mec2-1 strain, at 50.0 µM (retest, dose inferred, filed as 5.0), active compounds read high
In short: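 Cells of the genetically defined mec2-1 yeast strain are incubated with test compound. Inhibition of growth is calculated against vehicle-treated controls.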
Cc1cc(SC#N)cc(C)c1O showed a growth inhibition of 47%.
Compound CCN(CC)CCCNc1ncc(C)c2c1c1ccc3c(O)cccc3c1n2C has a growth inhibition of 7%.
In the case of O=C1c2ccccc2C(O)(C#Cc2ccccc2)c2cnccc21 (stereo unspecified), the growth inhibition was 97% (active).
With CC(=O)Nc1nnc(C)s1 the growth inhibition was -3%.
CC1CN(CC(O)c2ccc(Br)cc2)CC(C)O1 (stereo unspecified) showed a growth inhibition of 28%.
In the case of O=C(C=P(c1ccccc1)(c1ccccc1)c1ccccc1)CC(=S)CC(=O)C=P(c1ccccc1)(c1ccccc1)c1ccccc1, the growth inhibition was 69%.
For CN(C)CCC(/C=C/c1ccccc1)=N\Nc1ccc(Cl)cc1Cl, the growth inhibition was 94% (active).
In the case of Oc1c(Cl)cc(Br)cc1Cl, the growth inhibition was 99% (active).
Cc1ccc2c(ccc(CC(=S)[S-])[n+]2C)c1 showed a growth inhibition of 21%.
In the case of Cc1ccc2c(c1)C(=O)N(CC[P+](c1ccccc1)(c1ccccc1)c1ccccc1)C2=O, the growth inhibition was 85% (active).
Nc1ncnc2c1c(-c1ccccc1)cn2-c1ccc(Cl)cc1 gave a growth inhibition of 10%.
In the case of Nc1nnc(-c2cc([N+](=O)[O-])cc([N+](=O)[O-])c2)o1, the growth inhibition was -5%.
Work on COc1cc2c(cc1OC)C(Cl)C(c1ccc(F)cc1)=C2Cl (stereo unspecified) yielded a growth inhibition of 3%.
With COc1ccc(C2Oc3c(cccc3OC)C=C2[N+](=O)[O-])cc1 (stereo unspecified) the growth inhibition was 98% (active).
For O=C(O)c1cc2cc3ccccc3cc2cc1O, the growth inhibition was 34%.
In the case of Oc1ccc2ccc3ccccc3c2c1, the growth inhibition was 99% (active).
COC(=O)c1ccc(OC)cc1 gave a growth inhibition of -3%.
With Clc1ccc2c(NCCCCCCNc3ccnc4cc(Cl)ccc34)ccnc2c1 the growth inhibition was 98% (active).
Compound COc1ccc(C2C3=C(CCC(CN(C)C)C3=O)OC3=C2C(=O)C(CN(C)C)CC3)cc1 (stereo unspecified) has a growth inhibition of -1%.
Work on CC(C)CC(NC(=O)COc1c(Cl)cc(Cl)c(Cl)c1Cl)C(=O)O (stereo unspecified) yielded a growth inhibition of 39%.
Compound Cc1nc2c(=O)[nH]c3ccc(Cl)cc3c2o1 has a growth inhibition of 59%.

Same assay, conditions: S. cerevisiae mec2-1 strain, at 50.0 µM, active compounds read high
For O=Nc1c(O)ccc2ccccc12.[Fe].[Na+], the growth inhibition was 97.7% (active).
With CC(C)Cc1ncc(CC(C)C)n(O)c1=O the growth inhibition was 87.8% (active).
COc1ccc2c(c1)CCc1c-2ccc(C)c1CCC(=O)O showed a growth inhibition of 63.8%.
For COc1ccc(/C=C(\C#N)c2ccccc2)cc1OC, the growth inhibition was 87.3% (active).
Compound CCC(=O)OCC(=O)c1ccc(-c2ccccc2)cc1 has a growth inhibition of -3.7%.
With C=C1CC(c2ccc(OCCCN3C(=O)c4ccccc4C3=O)c(OC)c2)OC1=O (stereo unspecified) the growth inhibition was 88.2% (active).
In the case of N[C@H](C(=O)O)[C@@H]1CC(Cl)=NO1, the growth inhibition was 89.8% (active).
Cc1ccc2c(c1)[n+]([O-])c(N)c(C#N)[n+]2[O-] gave a growth inhibition of 25.8%.
In the case of Cc1cc(O)c2c(c1)C(=O)c1c(c(O)cc(O)c1-c1c(O)cc(O)c3c1C(=O)c1cc(C)cc(O)c1C3=O)C2=O, the growth inhibition was 70.3% (active).
CC(=O)c1csc2c1C(=O)c1scc(C(C)=O)c1C2=O showed a growth inhibition of 30.9%.
For CCC(CCCN(CC)CCc1ccccc1)OC(=O)c1cc(OC)c(OC)c(OC)c1 (stereo unspecified), the growth inhibition was 27.2%.
For COC(CCC[N+](C)(C)C)CC[N+](C)(C)C (stereo unspecified), the growth inhibition was 97.6% (active).
Compound CCC(=O)c1ccc2ccc3ccccc3c2c1 has a growth inhibition of 26.4%.
Compound CN(C)c1nc(N(C)C)oc(=[N+](C)C)n1 has a growth inhibition of 9.35%.
For COc1ccc(Cc2ccc(N)cc2)cc1, the growth inhibition was 86.7% (active).
For CN(C)CC(CN(C)C)C(=O)c1ccc(Oc2ccccc2)cc1, the growth inhibition was 99.7% (active).
With C1C2OC2C2C1C1CC2C2OC12 (stereo unspecified) the growth inhibition was -12.8%.
For Nc1ccc2c(c1)[nH]c(=O)c1cccc(Cl)c12, the growth inhibition was 55.3%.
COc1cccc(C2c3cc4c(cc3OC(Nc3ccccc3)C2C)OCO4)c1O (stereo unspecified) showed a growth inhibition of 55.1%.
Cc1cc(SC#N)cc(C)c1O showed a growth inhibition of 63.1%.
Work on CCN(CC)CCCNc1ncc(C)c2c1c1ccc3c(O)cccc3c1n2C yielded a growth inhibition of -0.35%.
With O=C1c2ccccc2C(O)(C#Cc2ccccc2)c2cnccc21 (stereo unspecified) the growth inhibition was 98.5% (active).
For CC(=O)Nc1nnc(C)s1, the growth inhibition was -11.8%.
For CC1CN(CC(O)c2ccc(Br)cc2)CC(C)O1 (stereo unspecified), the growth inhibition was 34.2%.
With O=C(C=P(c1ccccc1)(c1ccccc1)c1ccccc1)CC(=S)CC(=O)C=P(c1ccccc1)(c1ccccc1)c1ccccc1 the growth inhibition was 97.8% (active).
In the case of CN(C)CCC(/C=C/c1ccccc1)=N\Nc1ccc(Cl)cc1Cl, the growth inhibition was 99.5% (active).
For Oc1c(Cl)cc(Br)cc1Cl, the growth inhibition was 92.9% (active).
Cc1ccc2c(ccc(CC(=S)[S-])[n+]2C)c1 gave a growth inhibition of 51.6%.
With Cc1ccc2c(c1)C(=O)N(CC[P+](c1ccccc1)(c1ccccc1)c1ccccc1)C2=O the growth inhibition was 63.8%.
For Nc1ncnc2c1c(-c1ccccc1)cn2-c1ccc(Cl)cc1, the growth inhibition was 15.5%.
With Nc1nnc(-c2cc([N+](=O)[O-])cc([N+](=O)[O-])c2)o1 the growth inhibition was 14.6%.
For COc1cc2c(cc1OC)C(Cl)C(c1ccc(F)cc1)=C2Cl (stereo unspecified), the growth inhibition was 10.4%.
With COc1ccc(C2Oc3c(cccc3OC)C=C2[N+](=O)[O-])cc1 (stereo unspecified) the growth inhibition was 40.1%.
For O=C(O)c1cc2cc3ccccc3cc2cc1O, the growth inhibition was 57.2%.
With Oc1ccc2ccc3ccccc3c2c1 the growth inhibition was 99.5% (active).
In the case of COC(=O)c1ccc(OC)cc1, the growth inhibition was 3.4%.
For Clc1ccc2c(NCCCCCCNc3ccnc4cc(Cl)ccc34)ccnc2c1, the growth inhibition was 92.4% (active).
In the case of COc1ccc(C2C3=C(CCC(CN(C)C)C3=O)OC3=C2C(=O)C(CN(C)C)CC3)cc1 (stereo unspecified), the growth inhibition was 4.1%.
For CC(C)CC(NC(=O)COc1c(Cl)cc(Cl)c(Cl)c1Cl)C(=O)O (stereo unspecified), the growth inhibition was -8.6%.
Cc1nc2c(=O)[nH]c3ccc(Cl)cc3c2o1 showed a growth inhibition of 38.1%.

Source: PubChem BioAssay (NCI)
